# Hit rate of the full screen: of about 63,000 compounds, about 1,100 (1.7%) were called active. Cut-off read from the data, not from the text of the source: active = cytotoxicity above about 50%; inactive = the rest. The sample as a whole holds a higher share of actives than the screen did. Entries with a potency or affinity are not part of this list.
# Assay: HPDE-C7 pancreatic duct cell viability loss – fluorescence, HTS (AID 430);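 note: cells exposed to compound for 48 hours before viability readout; 0% = vehicle and 100% = reference cytotoxic drug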
# Settings: HPDE-C7 pancreatic duct cells viability, at 10 µM, active compounds read high
row,SMILES,cytotoxicity
1,CCOC(=O)N1CCN(c2ccc(C(=O)c3ccccc3)cc2F)CC1,7% (inactive)
2,CCOC(=O)C1CCCN(C2CC(=O)N(c3ccc(C)c(C)c3)C2=O)C1 (stereo not given),-3.2% (inactive)
3,Cc1c(C(=O)O)sc2ncnc(N3CCCCC3C)c12 (stereo not given),9.8% (inactive)
4,Cc1ccc(S(=O)(=O)NC2OC(=O)C(Cl)=C2Cl)cc1 (stereo not given),11.4% (inactive)
5,CCOC(=O)c1[nH]c2ccc(OCC)cc2c1NC(=O)CN1CCN(c2ccccn2)CC1,8.8% (inactive)
6,O=C(Nc1ccc(F)cc1F)c1cc(-c2ccco2)on1,-5.3% (inactive)
7,CC(C)C(c1nnnn1Cc1ccc2c(c1)OCO2)N1CCN(c2ccccc2)CC1 (stereo not given),-9.2% (inactive)
8,CCN(CCNC(=O)C1CCCN(Cc2nc(-c3ccc(OC)cc3)oc2C)C1)c1ccccc1 (stereo not given),67.8% (active)
9,COc1cc(NC(=O)C2CCCC2)c(OC)cc1Cl,-20.5% (inactive)
10,Cc1nc2ccccc2c(=O)n1NC(=O)c1ccc(F)cc1Cl,-0.2% (inactive)
11,CSC1=C(C#N)C2(CCCC2)C(C#N)=C(N)N1,22.6% (inactive)
12,CCC(=O)Nc1nc(C)nc(C)c1C(C)=O,-5.6% (inactive)
13,Cc1ccc(C(C(=O)NC2CCCCC2)N(Cc2cccnc2)C(=O)C2COc3ccccc3O2)o1 (stereo not given),-11.7% (inactive)
14,Cc1cccc2cc3c(N)c(C(=O)N4CCOCC4)sc3nc12,67.6% (active)
15,COC(=O)CCCCCNc1ccc(C(=O)OC)cc1N,-12.1% (inactive)
16,COc1ccc(S(=O)(=O)CCC(=O)Nc2c(C)n(C)n(-c3ccccc3)c2=O)cc1,-10.2% (inactive)
17,COc1ccc(S(=O)(=O)Nc2cccc(Cl)c2)cc1OC,13.9% (inactive)
18,CCCn1c(=O)c(C(=O)Nc2cnccn2)c(O)c2ccccc21,-11.9% (inactive)
19,O=C(Nc1nnc(-c2ccccc2Cl)o1)c1ccc(S(=O)(=O)N2CCCCCC2)cc1,53.6% (active)
20,c1ccc(-n2nnnc2Oc2ccc(-c3nnco3)cc2)cc1,-4.8% (inactive)
21,CCCSc1nnc(NC(=O)Nc2ccc(F)cc2)s1,69.6% (active)
22,COc1cc(NC(=O)Nc2ccccc2OC)c(OC)cc1NC(=O)CN1CCCCC1,1.9% (inactive)
23,COc1cc(C2c3c(n[nH]c3C)C(=O)N2c2ccc(C)cc2)ccc1O (stereo not given),53.1% (active)
24,Cc1ccc(-n2ncc3c(N4CCCC4)ncnc32)c(C)c1,-2.3% (inactive)
25,COc1ccc2[nH]c(=O)c(CN(Cc3nnnn3Cc3ccc(F)cc3)CC3CCCO3)cc2c1 (stereo not given),-39.9% (inactive)

# Source: PubChem BioAssay AID430 (Sanford-Burnham Center for Chemical Genomics, 2006)
